# Compounds with a hit are over-represented: about 0.78% of the library has one in this group of screens.
# V-ATPase pHluor: yeast V-ATPase proton transport regulation by pHLuorin; 0.37% of 350,000 active; S. cerevisiae, pHLuorin cytosolic pH fluorescence; response, % at 10 µM; in the data active = response mostly above about 7.3%, no sharp cut-off; inactive = mostly below about 5.4%; note: actives read high
# PKA-R1A act: activators of PKA-R1A complex; AID 504707; PKA-R1A dissociation, Cy5-IP20 fluorescence polarization; scaled: DMSO 0%, 113 µM cGMP 100%; 0.083% of 340,000 active; P00514+P68181; activation, % at 11.4 µM;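 active = percent activation above the mean of all tested compounds plus 3 SD, cut at about 19% in these data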;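 note: higher means more PKAc released from R1A so a rise in polarization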
# PolyA inh: blocks polyadenylation in yeast reporter cells; S. cerevisiae SKY197-pL101 polyadenylation reporter, beta-gal luminescence; efflux-impaired pdr1/pdr3 knockout yeast; score 100 = 6 SD above DMSO; activity score, % at 12 µM; 0.02% of 300,000 active;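 active = lowest replicate activity score at least 50, where 100 means six control SD above control mean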;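 note: yeast exposed to compound for 9 h at 30 °C; higher score means more reporter readthrough which indicates perturbed polyadenylation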
# CR mimetic SO: yeast age-related superoxide inhibition as caloric restriction mimetic; S. cerevisiae aged cells, superoxide DHE fluorescence; hits give low values; superoxide response (% of plate mean), % at 10 µM; 0.18% of 330,000 active; AID 2690;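 active = superoxide response under a set limit, about three screen SD below normal, cut at about 65% in these data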;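 note: yeast aged for seven days with compound at 30 °C before DHE staining; 100% = average MFI of all compound-treated wells on the plate with controls excluded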
# PKA-R2B activ: activators of human PKA-R2B complex; 0.079% of 340,000 active; AID 504700; activation, % at 11.4 µM; P22694+P31323; PKA-R2B holoenzyme dissociation, Cy5-IP20 fluorescence polarization; R2B truncated from residue 108, S112A mutant; 0% DMSO only, 100% 113 µM cGMP;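 active = activation above a cutoff set at the mean over all compounds plus 3 SD, cut at about 18% in these data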;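 note: higher means more holoenzyme dissociation and a rise in polarization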
# Target sequence (P31323 whole entry, looked up, other chains not shown, the tested form may be a part): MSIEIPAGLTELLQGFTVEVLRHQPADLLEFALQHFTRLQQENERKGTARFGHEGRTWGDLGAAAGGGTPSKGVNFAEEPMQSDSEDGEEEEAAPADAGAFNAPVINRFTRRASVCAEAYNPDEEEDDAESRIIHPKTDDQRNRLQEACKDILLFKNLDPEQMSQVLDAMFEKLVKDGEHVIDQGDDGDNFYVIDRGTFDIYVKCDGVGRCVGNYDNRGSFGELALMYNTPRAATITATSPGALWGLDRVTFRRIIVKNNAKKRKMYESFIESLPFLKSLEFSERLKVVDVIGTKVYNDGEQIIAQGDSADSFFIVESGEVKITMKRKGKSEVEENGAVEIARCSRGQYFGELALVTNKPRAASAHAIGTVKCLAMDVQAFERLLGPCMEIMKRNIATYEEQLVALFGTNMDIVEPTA
# GASC-1 inh: inhibitors of human GASC-1 (JMJD2C) demethylase | GST-JMJD2C(1-420) H3K9me3 demethylation, DELFIA europium | AID 2099 | 0.069% of 330,000 active | inhibition, % at 2.35 µM | Q9H3R0;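 active = more than half of a compound's replicate wells show inhibition beyond 50%, single wells judged on their own value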;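 note: signal counts dimethyl H3K9 product captured on neutravidin plate; 0% = median of DMSO wells and 100% = 0.3 times that DMSO median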
# Superoxide pick: confirmation of caloric restriction mimetics inhibiting yeast age-related superoxide; shares compounds with CR mimetic SO; superoxide response (% of plate), % at 10 µM; S. cerevisiae aging, superoxide DHE fluorescence; hits give low values; AID 434994; 1% of 850 active;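 active = superoxide signal below 65% of the plate average of sample wells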;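 note: cells aged with compound for 7 days at 30 degrees C before staining; 100% equals mean DHE fluorescence of all compound wells on the plate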
# DHE counter: counter-screen for compounds affecting DHE oxidation and fluorescence in yeast. shares compounds with CR mimetic SO. S. cerevisiae BY4741, flow cytometry; hits give low values. fluorescence response, % at 10 µM. 850 tested, under 10 active. AID 435000;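 active = fluorescence response below 15%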;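 note: percent of the mean fluorescence averaged over all compound wells on the plate; lower means stronger quenching of DHE signal or ROS scavenging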
# An asterisk follows results filed as active; . = no result shown.
SMILES,V-ATPase pHluor,PKA-R1A act,PolyA inh,CR mimetic SO,PKA-R2B activ,GASC-1 inh,Superoxide pick,DHE counter
CCc1c(C)nn(C(=O)/C(C#N)=C\N(C)C)c1C,0,-8,-8,105,-20,19,.,.
O=C(c1ccc(CS(=O)c2cccc(Cl)c2)o1)N1CCN(C2CCCCC2)CC1 (stereo not given),-5,5,2,100,-1,-1,.,.
O=C1CC(=O)N(CCNc2ncc(C(F)(F)F)cc2Cl)C(=O)N1,-2,-5,2,94,5,-7,.,.
CCc1ccccc1NC(=O)COC(=O)C1C2CC3OC(=O)C1C3C2 (stereo not given),3,4,6,120,-1,-12,.,.
CCN(c1ccc(OC)cc1)S(=O)(=O)c1cc(-c2cc(C)no2)ccc1OC,1,3,-10,63*,1,-7,103,91
CC(=O)O/N=C/c1c(C)c(C=O)n2ccccc12,-1,6,-15,105,-5,2,.,.
Cc1ccc(C(=O)N2CCN(c3ccccc3)CC2)cc1C,0,4,0,91,8,12,90,89
O=C(CN1C(=O)NC2(CCc3ccccc32)C1=O)NCc1ccc(Cl)cc1 (stereo not given),-3,1,.,104,-5,.,.,.
O=C(COc1cc2oc(=O)cc(-c3ccccc3)c2cc1Cl)NC(Cc1c[nH]c2ccc(O)cc12)C(=O)O (stereo not given),3,5,-11,90,-7,4,.,.
CCc1cc(C(=O)OC)c(NC(=O)CN2CCN(C(=O)c3ccco3)CC2)s1,-6,4,-36,111,4,4,.,.
Cc1cc2nc(-c3ccc(SCC(=O)Nc4ccc(S(=O)(=O)N5CCCC5)cc4)nc3)[nH]c2cc1C,0,4,-7,108,8,2,.,.
COc1ccc(NC(=O)COc2cc(C)cc(C)c2)cc1S(=O)(=O)N1CCCCC1,3,5,2,98,-8,-13,.,.
O=C1C(c2ccccc2)=[N+]([O-])c2ccccc21,-1,2,-22,57*,7,-8,81,95
COc1ccc(/C=C/C(=O)NCC2COc3ccccc3O2)c(OC)c1 (stereo not given),3,-7,18,104,7,-7,.,.
Cc1cc(C2=CC(=O)C[C@H](c3ccc4c(c3)OCO4)C2)ccc1F,0,-2,.,110,-1,-3,.,.
COC(=O)c1cccc(S(=O)(=O)N2CCCC2)c1,3,1,-6,91,-2,-3,98,87
O=C(Nc1nnc(-c2ccc(F)cc2)o1)c1ccc(S(=O)(=O)N2CCOCC2)cc1,-3,-5,8,98,5,4,105,112
COc1ccc(C(=O)NC(C(=O)NCC(=O)Nc2c(C)cccc2C)C(C)C)cc1 (stereo not given),-1,2,5,88,-3,6,.,.
CC1(C)Cc2ccccc2C2=NNC(=O)C2=N1,0,-8,-26,56*,-5,19,89,87
CCN(CC)S(=O)(=O)c1ccc(N2CCCC2)c(NC(=O)Cc2ccccc2)c1,-1,9,14,40*,-7,1,110,108
CCCOC(=O)CSc1nnc(-c2ccc(Cl)cc2Cl)o1,0,4,-6,99,6,7,101,88
Cc1ccccc1Cn1cc(NC(=O)c2noc3c2CC(C(C)(C)C)CC3)cn1 (stereo not given),-2,-15,-6,65*,-8,14,121,99
O=C(CC(Cc1ccccc1)C(=O)O)Nc1ccccc1 (stereo not given),-4,-13,6,50*,-11,-10,94,92
O=C(O)C(Cc1ccccc1N(CCO)CCO)N1C(=O)c2ccccc2C1=O (stereo not given),7,-3,.,.,-1,.,.,.
Cc1cccc(Cn2ccc(NC(=O)c3ccc4c(c3)OCO4)n2)c1,6,-4,15,107,-6,-21,.,.
SMILES,V-ATPase pHluor,PKA-R1A act,PolyA inh,CR mimetic SO,PKA-R2B activ,GASC-1 inh,Superoxide pick,DHE counter
O=c1[nH]c2ccccc2c(O)c1-c1ccccc1[N+](=O)[O-],-2,7,-4,100,6,-17,.,.
O=S(=O)(c1ccccc1)N(CC1CO1)c1cc(Cl)ccc1Cl (stereo not given),1,-11,-14,96,2,0,.,.
O=C(CN1CCN(c2ccc([N+](=O)[O-])cc2)CC1)Nc1ccccn1,3,-11,-7,60*,0,-5,107,115
CC1CC(C)CN(CC(=O)NCCc2ccc(S(N)(=O)=O)cc2)C1 (stereo not given),0,-11,5,62*,2,-2,108,118
CC(C)OP(=O)(OC(C)C)C(NC(=O)c1ccccc1Br)C(N)=O (stereo not given),-1,-2,0,81,5,6,.,.
O=C(/C=C/c1cccs1)NC(=S)NNC(=O)Cc1cccs1,-1,13,-7,39*,-1,-7,73,97
O=C(NC1CC1)C1CCN(c2ccc(S(=O)(=O)N3CCOCC3)cc2)CC1,1,-3,-6,65*,-10,74,103,114
O=C(Cc1ccc([N+](=O)[O-])cc1)c1ccc(O)cc1O,0,-8,-7,95,-3,21,.,.
Cc1nc2sccn2c(=O)c1S(=O)(=O)N1CCN(c2cccc(Cl)c2)CC1,3,-2,16,100,-1,-4,.,.
O=C(Oc1ccccc1)N1CCCCC1,-4,13,.,.,-4,.,.,.
CCN(CC)CC(O)Cn1c2ccccc2c2ccccc21 (stereo not given),2,-12,7,87,-4,3,112,90
Cc1ccc(C)c(NC(=O)CN(C)C(=O)c2oc3c(Cl)cccc3c2C)c1,-3,8,-7,65*,4,-4,105,105
Nc1c(Cl)cc(-c2csc(N3CCCC3c3nc4cc(Cl)c(N5CCCCC5)cc4n3CCOCCO)n2)cc1Cl (stereo not given),4,-1,37,101,7,-4,.,.
CCOCCOC(=O)c1cccc2c1-c1ccccc1C2=O,0,-6,-16,105,-13,21,.,.
OC(CN1CCOCC1)Cn1c2ccccc2c2ccccc21 (stereo not given),5,10,1,44*,9,3,97,105
CCC(C)N(C(=O)CSc1nc2ccc(OC)cc2[nH]1)C1CCS(=O)(=O)C1 (stereo not given),-1,1,5,102,5,-35,.,.
O=C(Cc1ccc(Cl)cc1)N1CCC2(CC1)NCCc1[nH]cnc12,1,1,2,64*,-3,-3,99,93
O=c1c2ccc(Cl)cc2nc(-c2cccc(C(F)(F)F)c2)n1O,11*,-15,34,65*,-3,0,88,89
COc1cccc(CN(C)CC(=O)NCc2ccc(F)cc2)c1OC,2,0,-13,39*,10,1,106,88
